# Screening data (PubChem)
# An excerpt weighted towards active compounds, which were near 19% of everything screened.
# TDP1 cell noCPT: qHTS for Inhibitors of human tyrosyl-DNA phosphodiesterase 1 (TDP1): qHTS in cells in absence of CPT. DT40 Tdp1-/- hTDP1 cells, no CPT, ATP luminescence, 48 h. Potency, µM (top dose mostly 46.2 µM), inactives show top-dose activity change, negative = growth inhibition, most hits filed as inhibitors. 420,000 tested, 15% active. AID 686978, 2013; note: potency is the fitted concentration of half-maximal effect; % is set by controls: 0 for no effect and ±100 for the full control effect; nearly all actives have a fitted effect of over 55% in size
#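 Cells were dispensed at 400 per well, compounds added by pin tool, plates incubated ≥48 hr at 37 °C, then CellTiter-Glo added for 30 min at room temperature before luminescence reading. Line: DT40 Tdp1-/- complemented with hTDP1; camptothecin omitted.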
# TDP1 cell CPT: qHTS for Inhibitors of human tyrosyl-DNA phosphodiesterase 1 (TDP1): qHTS in cells in presence of CPT | AID 686979, 2013 | Potency, µM (top dose mostly 46.2 µM), without a hit: top-dose activity change, negative = growth inhibition, hits mostly inhibitors | chicken DT40 Tdp1-/-;hTDP1 cells + 20 nM CPT, ATP luminescence, 48 h | 420,000 tested, 12% active; note: potency is the fitted concentration of half-maximal effect; % is set by controls: 0 for no effect and ±100 for the full control effect; nearly all actives have a fitted effect of over 55% in size
#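 Chicken DT40 Tdp1-/- cells stably complemented with human TDP1 were seeded at 400 cells/well in medium containing 20 nM camptothecin, exposed to pin-transferred compounds, and grown at 37 °C for at least 48 hr. Viability was read as ATP luminescence.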
# ASM inhibitor: Inhibitors of Secretory Acid Sphingomyelinase (S-ASM): qHTS; Sphingomyelin phosphodiesterase (Homo sapiens), P17405; placental ASM, HMU-PC fluorogenic substrate, 60 min; Potency, µM (doses to about 57.5 µM), for inactives: at the highest dose activity change, negative = inhibition, hits mostly inhibitors; 340,000 tested, 0.006% active; note: potency is the fitted concentration of half-maximal effect
# Target sequence (P17405 47-631 limits assumed): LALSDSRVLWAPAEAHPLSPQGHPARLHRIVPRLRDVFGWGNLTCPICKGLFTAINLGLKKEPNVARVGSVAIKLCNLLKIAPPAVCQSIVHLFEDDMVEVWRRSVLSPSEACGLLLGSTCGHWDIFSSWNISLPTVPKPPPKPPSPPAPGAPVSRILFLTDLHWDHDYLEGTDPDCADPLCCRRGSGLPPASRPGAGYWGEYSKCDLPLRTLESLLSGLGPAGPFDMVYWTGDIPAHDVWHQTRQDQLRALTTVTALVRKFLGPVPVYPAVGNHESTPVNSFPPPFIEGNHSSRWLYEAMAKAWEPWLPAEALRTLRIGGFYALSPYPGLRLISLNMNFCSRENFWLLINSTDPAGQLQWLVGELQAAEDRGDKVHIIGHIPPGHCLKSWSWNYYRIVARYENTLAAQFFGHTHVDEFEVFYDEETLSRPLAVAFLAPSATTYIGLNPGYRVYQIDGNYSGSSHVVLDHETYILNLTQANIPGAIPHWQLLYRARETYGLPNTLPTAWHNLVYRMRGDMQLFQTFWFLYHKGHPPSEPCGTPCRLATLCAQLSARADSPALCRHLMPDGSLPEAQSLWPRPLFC
#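 Steps: dispense placental human ASM, pin compound, wait 10 min at room temperature, add HMU-PC0 substrate at 9 uM final, incubate 60 min at 37 °C, add stop solution raising pH to 10, read fluorescence.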
# TGFb SMAD3 inh: qHTS for Inhibitors of TGF-b; HepG2 CAGA-GFP TGF-b/SMAD3 reporter, GFP fluorescence, 18 h; TGF-beta stimulated, 500 pg/mL final; Potency, µM (top dose mostly 46.1 µM), for the others: at the top dose activity, negative = inhibition, actives largely listed as inhibitors; 410,000 tested, 1.2% active; AID 588855, 2011; note: potency is the fitted concentration of half-maximal effect; % is set by controls: 0 for no effect and ±100 for the full control effect; nearly all actives have a fitted effect of over 65% in size
#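 GFP signal (ex488/em500-530) from TGF-beta-stimulated HEPG2 CAGA-GFP cells, 500 pg/mL final, 18 h at 37 degrees C in DMEM plus 1% FBS, normalized to unstimulated and DMSO-stimulated controls.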
# HepG2 tox: qHTS for Inhibitors of TGF-b: Cytotox Counterscreen; HepG2 CAGA-GFP viability, ATP luminescence, 18 h; Potency, µM (top dose mostly 46.1 µM), for inactives: at the highest dose activity change, negative = cytotoxicity, usual class: cytotoxic; 410,000 tested, 0.76% active; AID 588856, 2011; note: potency is the fitted concentration of half-maximal effect
#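 HepG2 CAGA-GFP cells (1000/well, DMEM with 1% FBS) received compound, then TGF-beta at 500 pg/mL final, and were incubated 18 hours at 37 degrees C. Viability was read by CellTiter-Glo luminescence. Media-only wells were set as complete cell-killing and DMSO as no toxicity.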
# IL1B secr inh: qHTS for Inhibitors of Inflammasome Signaling: IL-1-beta AlphaLISA Primary Screen; AID 743279, 2014; THP-1 LPS/ATP IL-1B secretion, AlphaLISA, 16 h; active compounds read low; 360,000 tested, 4.7% active; activity change, % at 57.5 µM; in the data active = activity change below about -50%; inconclusive = mostly about -30% to -49%; note: % is set by controls: 0 for no effect and ±100 for the full control effect
#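 Secreted IL-1B measured by AlphaLISA bead assay after 16 h compound exposure of THP-1 cells; compounds (final up to 57.5 uM) added 1 h before LPS (250 ng/mL) and ATP (1.25 mM) stimulation; lower signal means less secretion.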
# The depositor's hits bear a star; i = inactive; ? = inconclusive; · = no result shown; [ ] = dose if it differs, or a comment. Unless noted, calls come from the whole dose curve; as a rule, active = well fitted curve in the direction sought with a large enough effect; inconclusive = small, poorly fitted or top-dose-only effect, or another doubt; inactive = no such curve, though single readings can be large; an effect the other way counts as inactive or inconclusive.
SMILES,TDP1 cell noCPT,TDP1 cell CPT,ASM inhibitor,TGFb SMAD3 inh,HepG2 tox,IL1B secr inh
CN(C(=O)c1cccc(NC(=O)Cc2cccc([N+](=O)[O-])c2)c1)C1CCC1,?,?,2%,?,2%,-29
COc1ccc(-c2csc(C(C)(O)c3ccccc3)n2)cc1 (stereo not given),?,16µM*,·,-20%,-35%,-16
COc1cccc(NC(=O)CSc2ncc3c(n2)-c2ccc(Cl)cc2N(C)S3(=O)=O)c1,-30%,-16%,·,7%,-18%,·
CCOC(=O)c1sc(/S(C)=N\S(=O)(=O)c2cccc(Cl)c2)c2c1CCC=C2 (stereo not given),16µM*,?,-3%,?,-37%,0
Cc1cc(-c2ccc(C)c(S(=O)(=O)NCCc3ccccc3)c2)on1,?,?,·,?,-16%,·
CC(C)C[C@H]1CN(CCCC[C@@H]2CNC(=O)C(=O)N2Cc2ccccc2)C(=O)C(=O)N1Cc1ccccc1,-8%,2%,·,·,·,21
Cc1ccccc1CC(=O)NCc1cccnc1,-5%,-2%,0%,-2%,1%,8
COc1cccc(OCC(O)CN2CCN(c3ccccn3)CC2)c1 (stereo not given),4%,1%,3%,15%,-3%,-2
O=C(Nc1nnc(-c2ccc3c(c2)CCCC3)o1)c1ccc(Cl)cc1Cl,?,13µM*,-5%,?,-4%,0
O=C1COc2ccc(S(=O)(=O)Nc3ccc(F)cc3)cc2N1,5%,-1%,-1%,-9%,-33%,31
O=C(C[C@@H]1C/C=C/CC[C@H](Cc2ccc(F)cc2)C(=O)OCCNC1=O)N[C@H](CO)Cc1ccccc1,12µM*,21µM*,-1%,7%,-7%,-6
COc1ccc(CN2CCN(C(=O)Cn3nc(C(=O)O)c4ccccc4c3=O)CC2)cc1F,-6%,-2%,7%,2%,-14%,-14
CCCCC/C=C\C\C=C/C=C/C=C/[C@@H](SC[C@H](N)C(=O)NCC(=O)O)[C@@H](O)CCCC(=O)O,2%[0.628 µM],-4%[0.628 µM],·,·,·,·
Cc1cc(Cl)ccc1OCC(=O)NCCOc1nc(N2CCOCC2)nc(N2CCOCC2)n1,21µM*,?,-1%,-22%,-26%,14
COC(=O)[C@]12CCCCC=C1N(Cc1ccc(Cl)cc1Cl)C(=O)[C@H](CC(=O)NCC1CCCCC1)C2,18µM*,?,·,·,·,0
O=C(Cn1ccccc1=O)c1ccc(Cl)cc1,8%,2%,-1%,2%,9%,-17
COc1ccc(Nc2c3c(nc4ccc(NC(=O)c5cc(Cl)ccc5OC)cc24)CCCC3)cc1OC,0.82µM*,1.6µM*,·,10µM*,7.1µM*,·
CC1CCN(C(=O)c2cnn(-c3ccc(Cl)cc3)c2C2CCN(C(=O)OC(C)(C)C)CC2)CC1,-9%,3%,·,-21%,0%,·
CCOC(=O)c1ccc(NC(=S)NCC(O)c2ccccc2)cc1 (stereo not given),18µM*,?,-1%,-5%,2%,8
CCCc1ccc2oc(C(=O)N(Cc3ccncc3)CC3CCCO3)c(C)c2c1 (stereo not given),18µM*,?,-6%,?,-28%,-85*
O=C(COC(=O)/C=C/c1cccc(Br)c1)Nc1cccc(S(=O)(=O)NC2=NCCC2)c1,4.1µM*,-14%,-8%,-2%,-6%,-16
C/C(=N\NC(=O)c1c(Cl)c(C)nn1C)c1cccc(NC(=O)COc2ccc(Cl)cc2)c1,16µM*,?,-11%,3%,-19%,-12
O=C(c1ccco1)N1N=C(c2ccc(Cl)cc2)CC1(O)C(F)(F)F (stereo not given),?,?,-5%,-10%,-16%,?
Cc1cccc(-n2ncc(C(=O)N3CCN(Cc4ccccc4)CC3)c2C2CCN(C(=O)OC(C)(C)C)CC2)c1,16µM*,16µM*,·,-24%,-11%,·
O=C1/C(=C/c2ccncc2)SC(=S)N1C1CCS(=O)(=O)C1 (stereo not given),8.2µM*,5.8µM*,-3%,?,20µM*,-92*
SMILES,TDP1 cell noCPT,TDP1 cell CPT,ASM inhibitor,TGFb SMAD3 inh,HepG2 tox,IL1B secr inh
CCOc1ccc(NC(=O)C(=O)N/N=C\c2ccc(CNS(=O)(=O)c3ccccc3)o2)cc1,21µM*,?,0%,-3%,1%,80
COc1ccc(C2c3c(n(C)c4ccccc34)C(=O)N2CC(=O)Nc2c(C)cc(C)cc2C)cc1 (stereo not given),?,?,·,?,-20%,·
CC(=O)NC(Cc1c[nH]c2ccccc12)C(=O)Nc1ccc2c(c1)OCO2 (stereo not given),3%,12%,-1%,-3%,-13%,8
CCOC(=O)C1=CCN(S(=O)(=O)c2ccc(F)cc2)C1c1cccc(F)c1 (stereo not given),?,-25%,·,-33%,-14%,1
O=C(CN1CCN(c2ccc(O)cc2)CC1)Nc1ccc(S(=O)(=O)N2CCCC2)cc1,-25%,0%,0%,9%,-26%,19
O=C(Nc1ccc2c(c1)OCO2)C1Cc2c(-c3ccc4c(c3)OCO4)ccnc2O1 (stereo not given),6.5µM*,6.5µM*,·,?,-42%,-2
Cc1ccsc1C1C(C(=O)O)c2ccccc2C(=O)N1C (stereo not given),-18%,0%,4%,13%,-12%,-5
O=C(COC(=O)/C=C/c1cccs1)Nc1ccc(Cl)cc1F,-24%,-22%,1%,-17%,-34%,-2
COc1ccccc1N1CCN(C(=O)CCNS(=O)(=O)c2cc(Br)cnc2N)CC1,?,18µM*,-2%,-14%,-8%,2
Cc1cccc(C)c1-n1ncc(C(=O)Nc2ccc3c(c2)OCCO3)c1C1CCN(C(=O)OC(C)(C)C)CC1,?,?,·,4%,-35%,·
COc1cccc(C(=O)N2N=C(c3cccc(OC)c3)CC2(O)C(F)(F)F)c1 (stereo not given),?,?,-3%,-16%,-2%,-2
Fc1ccccc1C1c2cccn2CCN1C(=S)Nc1cccc(Br)c1 (stereo not given),16%,-2%,0%,4%,-2%,0
Clc1ccc(CN2CCc3nc(N4CCN(c5ccccn5)CC4)ncc3C2)cc1,-20%,-20%,·,-37%,-29%,·
